Assay results taken from PubChem BioAssay (NCI).
About 83,000 compounds went through this panel and 20% of them were active in at least one assay; those are over-represented in the sample as a whole.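 Treatment: one concentration, 48 hours, 96-well format. Scoring: percent growth, with anything below 10 considered active.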 Unmarked numbers belong to inactive results. The source made the active and inactive calls.

Tests used:
Assay in all cases: NCI-60 one-dose screen, 48 h (100 = growth as untreated, 0 = no growth, -100 = all killed)
Settings in all cases: 10 µM unless noted
T-47D breast = system: T-47D breast
MDA-MB-435 melanoma = system: MDA-MB-435 melanoma
SW-620 colon = system: SW-620 colon
MCF7 breast = system: MCF7 breast
HCT-116 colon = system: HCT-116 colon
HCC-2998 colon = system: HCC-2998 colon
KM12 colon = system: KM12 colon
BT-549 breast = system: BT-549 breast

Structure (SMILES)	growth (T-47D breast)	growth (MDA-MB-435 melanoma)	growth (SW-620 colon)	growth (MCF7 breast)	growth (HCT-116 colon)	growth (HCC-2998 colon)	growth (KM12 colon)	growth (BT-549 breast)
COc1cc(-c2nn(-c3ccc(NC(=O)c4cc(Cl)cc(Cl)c4)cc3)cc2-c2ccncc2)ccc1Cl	79.8%	84.1%	77.2%	78%	64.9%	62.2%	38.7%	–
CCC(C)(C)c1ccc(OCCCCCCN2CCN(c3ccc(C)c(Cl)c3)CC2)cc1	66.1%	97.3%	–	88.4%	62.3%	83.5%	79.3%	79.5%
COc1cc(-c2nn(-c3ccc(NC(=O)c4ccc(Cl)c(Cl)c4)cc3)cc2-c2ccncc2)ccc1Cl	64.9%	86.2%	48.6%	60.6%	25%	48.3%	25.1%	–
COc1ccc2cn3c4ccc(O)cc4[nH]c(=O)c3c2c1	33.9%	-37.7% (active)	11.3%	-5.85% (active)	10.6%	19.3%	11.9%	–
Oc1ccc2ccccc2c1/C=N\Nc1ccccn1	7.06% (active)	25.1%	–	2.43% (active)	–	21%	29.7%	22.2%
CCS(=O)(=O)N[C@@H]1O[C@H](COC(C)=O)C(OC(C)=O)[C@H](OC(C)=O)C1OC(C)=O (stereo not given in full)	90.7%	103%	–	103%	95.3%	–	106%	–
CC(=O)NNC(=O)c1sc(NC(C)=O)nc1C	76.5%	110%	96.9%	87.4%	90.5%	73.8%	105%	–
C=C[C@]1(C)C=C2C(=O)[C@@]3(O)OC[C@@]4(CCCC(C)(C)C43O)C2(O)C(O)C1 (stereo not given in full)	20.9%	60.2%	-57.7% (active)	21%	-79.6% (active)	–	89.4%	–
CC(=O)Nc1nc(C)c(C(=O)N/N=C/N2CCOCC2)s1	102%	127%	107%	–	93.8%	157%	105%	–
COC(=O)/C=C/c1cc(O)c2oc(-c3ccc(O)c(O)c3)c(C(=O)OC)c2c1	–	-37.1% (active)	14.8%	9.36% (active)	24.5%	47.2%	13.8%	46.6%
Nc1nc(-c2cccc(Br)c2)cc(-c2cc3ccccc3oc2=O)n1	83.2%	117%	105%	57.6%	85.5%	–	99.2%	–
Cc1[nH]n(C(=S)Nc2nc3cc(Cl)c(F)cc3s2)c(=O)c1N=Nc1ccc(F)c(Cl)c1	79.6%	124%	102%	80.8%	–	114%	110%	–
OC(c1ccccc1)(c1ccccc1)C(F)(F)F	92.1%	103%	–	–	107%	–	92.3%	–
COc1ccc2cc(C(C)C(=O)Nc3ccc(S(=O)(=O)Nc4cc(C)on4)cc3)ccc2c1 (stereo not given)	84.8%	105%	–	102%	96.5%	–	110%	–
N#Cc1c2cccnc2c2nnc3cc(Cl)c(Cl)cc3n12	25.9%	84.4%	-39% (active)	1.41% (active)	-73.1% (active)	13.4%	47.5%	–
N#Cc1c(N)nc(Nc2nc3ccccc3[nH]2)nc1-c1ccc(Cl)cc1	93.8%	106%	117%	86.9%	109%	–	109%	–
O=C(N/N=C\c1ccc(-c2ccc(Br)cc2)o1)c1cc2oc(-c3cccc(C(F)(F)F)c3)cc2[nH]1	101%	98.9%	118%	89.9%	–	85.5%	74%	–

Structure (SMILES)	growth (T-47D breast)	growth (MDA-MB-435 melanoma)	growth (SW-620 colon)	growth (MCF7 breast)	growth (HCT-116 colon)	growth (HCC-2998 colon)	growth (KM12 colon)	growth (BT-549 breast)
COc1cc(-c2nn(-c3ccc(NC(=O)Nc4ccc(Cl)c(C(F)(F)F)c4)cc3)cc2-c2ccncc2)ccc1Cl	15.1%	4% (active)	13.4%	8.22% (active)	2.34% (active)	-2.15% (active)	6.77% (active)	–
Cc1ccc(NCc2cn(-c3ccc(C(=O)O)cc3)nc2-c2ccc(C(=O)O)cc2)cc1	–	107%	110%	93.6%	100%	101%	93.9%	108%
O=c1[nH]c2cc(O)ccc2n2cc3c(F)cccc3c12	39.1%	-12.2% (active)	18.7%	-3.3% (active)	19.9%	–	34.7%	–
COc1ccc2c(c1)cn1c3ccc(O)cc3[nH]c(=O)c21	37.2%	1.04% (active)	8.4% (active)	-4.36% (active)	-85.4% (active)	11.8%	9.45% (active)	–
Cc1nc(NC(=S)Nc2ccc(F)cc2)sc1C(=O)NNC(=S)Nc1ccc(F)cc1	35.6%	71.5%	86.7%	72.2%	44.9%	68.4%	76.6%	–
CC(=O)Nc1nc(C)c(C(=O)N/N=C/N2CCCCC2)s1	98.4%	125%	106%	94.8%	55.8%	20.3%	128%	–
O=C(c1ccccc1)c1ccccc1-c1ccccc1	27%	-22.2% (active)	15.8%	18.1%	14%	47.1%	29.5%	–
C=CC1CN2CCC1CC2C(O)c1ccnc2ccc(OC)cc12 (stereo not given)	102%	100%	105%	–	49.8%	155%	112%	–
CCC(C)[C@H](NC(=O)Nc1cc(C(F)(F)F)cc(C(F)(F)F)c1)C(=O)N[C@@H](Cc1cn(C)cn1)C(=O)OC (stereo not given in full)	–	-91.6% [100 µM] (active)	-58.3% [100 µM] (active)	-60.1% [100 µM] (active)	-93.1% [100 µM] (active)	-89.9% [100 µM] (active)	–	-94.5% [100 µM] (active)
O=C(Nc1ccc(-n2cc(-c3ccncc3)c(-c3ccc(Cl)c(O)c3)n2)cc1)c1cc(Cl)cc(Cl)c1	79.1%	42.2%	0.0883% (active)	–	16.1%	33%	19.3%	–
COC(=O)[C@@H]1[C@H](O)[C@H](C)[C@H](O)[C@H](C)/C=C\C=C(C)C(=O)Nc2c(C)c(OC(C)=O)c3c(c2O)C(=O)C(C)=C2OCOC(=C23)C(C)=C[C@@](C)(O)[C@H](O)[C@@H](C)[C@H]1OC(C)=O	118%	122%	117%	104%	55.8%	118%	119%	–
CC(C)(C)OC(=O)N1C/C(=C\c2ccccc2)C(=O)/C(=C/c2ccccc2)C1	–	102%	93.7%	78.1%	80.7%	103%	108%	91.5%
NCCCOc1cc2ccccc2cc1C(=O)Nc1ccc(Cl)cc1OC(=O)c1cc2ccccc2cc1OCCCN	-55.9% (active)	-76.9% (active)	-94.9% (active)	-78.9% (active)	–	–	-96.5% (active)	–
C/C=C/C/C=C/[C@H](C)C[C@H](O)[C@@H]1C[C@@H]2O[C@H]2/C=C/[C@@H]2OC(C)(C)O[C@H]2/C=C/C[C@H](C)CC(=O)O1	-4.89% (active)	77.1%	56.8%	45.1%	18.6%	71.9%	31.7%	–
O=S(=O)(O)CCI	99.4%	114%	102%	98.3%	98.3%	110%	114%	–
O=C1OC(c2ccc(-c3ccccc3)cc2)=C/C1=C/c1c2ccccc2cc2ccccc12	102%	102%	96.9%	83.9%	–	98.7%	97.3%	–
